For some assays here: Potency and affinity values are given separately.
Columns and labels:
Set-up in all cases: scale not given: direction of the effect not stated beside the values
[1] = molecular target: Protein translocase subunit SecA (Escherichia coli (strain K12)) (UniProt P10408); assay: Assay to Identify E. coli SecA ATPase Inhibitors; type: functional; conditions: 30 µM
[2] = molecular target: T1, Ubiquitin-activating enzyme e1, putative (Leishmania donovani (strain BPK282A1)) (UniProt E9BSI1); assay: Leishmania donovani Ubiquitin Activating Enzyme (LdE1); type: functional; conditions: 30 µM
T1 sequence (whole entry): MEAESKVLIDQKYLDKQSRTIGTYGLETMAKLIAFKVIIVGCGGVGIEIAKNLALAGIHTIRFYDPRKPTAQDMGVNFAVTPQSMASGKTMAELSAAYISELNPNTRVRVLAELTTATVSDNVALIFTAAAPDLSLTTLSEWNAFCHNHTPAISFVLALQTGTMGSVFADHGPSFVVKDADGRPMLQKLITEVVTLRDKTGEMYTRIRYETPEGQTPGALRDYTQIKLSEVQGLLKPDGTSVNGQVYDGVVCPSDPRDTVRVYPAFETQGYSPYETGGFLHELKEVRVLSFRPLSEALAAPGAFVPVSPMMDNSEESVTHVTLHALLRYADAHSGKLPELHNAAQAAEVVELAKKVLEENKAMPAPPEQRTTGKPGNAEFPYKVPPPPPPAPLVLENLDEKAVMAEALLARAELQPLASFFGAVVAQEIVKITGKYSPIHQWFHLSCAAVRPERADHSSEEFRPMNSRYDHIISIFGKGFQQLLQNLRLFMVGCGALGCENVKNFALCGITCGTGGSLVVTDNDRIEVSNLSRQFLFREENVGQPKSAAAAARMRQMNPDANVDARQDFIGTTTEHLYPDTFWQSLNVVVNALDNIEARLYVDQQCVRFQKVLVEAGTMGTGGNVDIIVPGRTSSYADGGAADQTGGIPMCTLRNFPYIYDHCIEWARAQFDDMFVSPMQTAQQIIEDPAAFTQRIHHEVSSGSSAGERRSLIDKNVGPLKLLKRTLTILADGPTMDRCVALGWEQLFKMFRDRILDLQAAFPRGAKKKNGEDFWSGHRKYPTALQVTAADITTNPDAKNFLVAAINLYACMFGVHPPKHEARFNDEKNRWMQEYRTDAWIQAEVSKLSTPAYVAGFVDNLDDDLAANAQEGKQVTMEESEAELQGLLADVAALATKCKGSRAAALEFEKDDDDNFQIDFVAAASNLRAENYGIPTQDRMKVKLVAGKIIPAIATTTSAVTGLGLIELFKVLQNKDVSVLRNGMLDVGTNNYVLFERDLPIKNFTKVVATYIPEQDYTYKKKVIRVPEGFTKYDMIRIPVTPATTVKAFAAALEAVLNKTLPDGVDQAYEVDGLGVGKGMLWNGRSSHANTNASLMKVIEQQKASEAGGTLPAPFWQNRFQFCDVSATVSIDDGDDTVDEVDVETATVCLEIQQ

[3] = molecular target: AMP-activated protein kinase, AMPK (Homo sapiens) (UniProt P54646+O43741+P54619+Q9UGJ0+Q9Y478+Q13131+Q9UGI9); assay: AMP-dependent Kinase enzyme assay. An in vitro enzyme assay that detects ADP turnover that is directly proportional to AMPK activity. This uses naive AMPK that is activated during the assay with MK-8722; type: functional; conditions: 30 µM
[4] = molecular target: Sialic acid-binding Ig-like lectin 9 (Homo sapiens) (UniProt Q9Y336); assay: Hs-Siglec9 ALPHAscreen SOP 20170721; conditions: 10 µM
Sialic acid-binding Ig-like lectin 9 (Homo sapiens), sequence (Q9Y336 whole entry): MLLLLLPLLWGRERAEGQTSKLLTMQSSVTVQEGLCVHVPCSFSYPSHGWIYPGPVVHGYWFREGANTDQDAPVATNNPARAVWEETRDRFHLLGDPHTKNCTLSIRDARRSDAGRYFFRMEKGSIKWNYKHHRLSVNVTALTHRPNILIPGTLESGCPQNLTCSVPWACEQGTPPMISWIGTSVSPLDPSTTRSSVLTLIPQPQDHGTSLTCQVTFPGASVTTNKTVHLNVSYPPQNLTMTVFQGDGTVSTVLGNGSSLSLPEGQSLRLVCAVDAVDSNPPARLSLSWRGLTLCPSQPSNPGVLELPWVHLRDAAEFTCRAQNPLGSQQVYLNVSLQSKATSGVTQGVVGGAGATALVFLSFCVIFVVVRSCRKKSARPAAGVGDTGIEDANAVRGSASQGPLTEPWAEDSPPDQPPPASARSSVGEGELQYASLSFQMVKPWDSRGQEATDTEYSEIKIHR

[5] = test system: Trypanosoma cruzi; assay: Trypanosoma cruzi phosphomannomutase and mannose-1-phosphate guanylyltransferase assay; type: functional; conditions: 10 µM
[6] = molecular target: T2, Arginase-2, mitochondrial (Homo sapiens) (UniProt P78540); assay: in vitro enzyme assay to detect the production of urea directly proportional to the activity of Arginase II; type: functional; conditions: 33.3 µM; further: in the data most compounds retested in dose-response had high values
T2 sequence (whole entry): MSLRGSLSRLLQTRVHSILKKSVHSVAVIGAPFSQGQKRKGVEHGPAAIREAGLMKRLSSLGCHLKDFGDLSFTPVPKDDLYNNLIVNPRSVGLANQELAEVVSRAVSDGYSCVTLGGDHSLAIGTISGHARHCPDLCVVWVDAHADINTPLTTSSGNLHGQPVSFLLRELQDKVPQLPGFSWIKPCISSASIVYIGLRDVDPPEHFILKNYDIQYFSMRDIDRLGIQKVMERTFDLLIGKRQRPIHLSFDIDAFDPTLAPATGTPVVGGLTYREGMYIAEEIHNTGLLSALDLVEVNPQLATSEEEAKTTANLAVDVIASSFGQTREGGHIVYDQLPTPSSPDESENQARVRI

[7] = molecular target: T3, Proteasome subunit beta (Trypanosoma cruzi) (UniProt O96673); assay: Trypanosoma cruzi proteasome chymotrypsin-like activity (TcProtChymo) assay.; further: in the data most compounds retested in dose-response had high values; type: functional; conditions: 9.37 µM
T3 sequence (whole entry): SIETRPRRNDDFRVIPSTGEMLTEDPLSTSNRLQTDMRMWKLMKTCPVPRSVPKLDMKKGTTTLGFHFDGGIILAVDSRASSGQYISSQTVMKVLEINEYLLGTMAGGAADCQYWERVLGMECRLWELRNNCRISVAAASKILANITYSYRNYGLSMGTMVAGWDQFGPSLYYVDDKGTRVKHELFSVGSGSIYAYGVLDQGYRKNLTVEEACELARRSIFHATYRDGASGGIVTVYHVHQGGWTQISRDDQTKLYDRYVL

[8] = species: Homo sapiens; assay: To identify inhibition of the IFN signalling (Jak-Stat) pathway via expression of an eGFP reporter gene under the control of an IFN-stimulated response element (ISRE) containing MxA promoter.; type: functional; conditions: 30 µM
[9] = molecular target: T4, Tyrosyl-tRNA synthetase, putative (Trypanosoma cruzi (strain CL Brener)) (UniProt Q4DSP6); assay: Trypanosoma cruzi tyrosyl tRNA synthetase (TcYRS) _High Tyrosine SOP; type: functional; conditions: 30 µM; further: in the data most compounds retested in dose-response had high values
T4 sequence (whole entry): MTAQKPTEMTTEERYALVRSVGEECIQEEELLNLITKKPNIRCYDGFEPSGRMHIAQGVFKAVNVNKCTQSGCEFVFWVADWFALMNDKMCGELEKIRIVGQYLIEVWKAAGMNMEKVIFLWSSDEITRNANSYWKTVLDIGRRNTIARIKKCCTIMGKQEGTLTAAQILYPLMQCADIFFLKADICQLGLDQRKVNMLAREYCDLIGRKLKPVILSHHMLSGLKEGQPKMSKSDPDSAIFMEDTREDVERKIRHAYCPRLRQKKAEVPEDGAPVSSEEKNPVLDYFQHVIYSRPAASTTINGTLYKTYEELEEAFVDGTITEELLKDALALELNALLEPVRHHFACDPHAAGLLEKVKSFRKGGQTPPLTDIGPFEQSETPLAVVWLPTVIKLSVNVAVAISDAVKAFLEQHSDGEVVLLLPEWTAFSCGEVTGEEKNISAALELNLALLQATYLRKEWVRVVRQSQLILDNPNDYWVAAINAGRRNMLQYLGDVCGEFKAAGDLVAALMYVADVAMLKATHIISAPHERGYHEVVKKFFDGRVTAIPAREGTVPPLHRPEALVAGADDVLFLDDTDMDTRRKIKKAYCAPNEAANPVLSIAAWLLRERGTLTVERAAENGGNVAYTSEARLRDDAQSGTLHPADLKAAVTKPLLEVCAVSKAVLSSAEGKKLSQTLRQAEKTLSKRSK

[10] = molecular target: T4, Tyrosyl-tRNA synthetase, putative (Trypanosoma cruzi (strain CL Brener)); assay: Trypanosoma cruzi tyrosyl tRNA synthetase (TcYRS) SOP; type: functional; conditions: 30 µM
[11] = molecular target: Chromo domain-containing protein 1 (Saccharomyces cerevisiae (strain ATCC 204508 / S288c) (Baker's yeast)) (UniProt P32657); assay: ScCHD-1 Enzyme Inhibition Assay; type: functional; conditions: 30 µM; further: in the data most compounds retested in dose-response had high values
Chromo domain-containing protein 1 (Saccharomyces cerevisiae (strain ATCC 204508 / S288c) (Baker's yeast)), sequence (P32657 whole entry, the tested form may be a part): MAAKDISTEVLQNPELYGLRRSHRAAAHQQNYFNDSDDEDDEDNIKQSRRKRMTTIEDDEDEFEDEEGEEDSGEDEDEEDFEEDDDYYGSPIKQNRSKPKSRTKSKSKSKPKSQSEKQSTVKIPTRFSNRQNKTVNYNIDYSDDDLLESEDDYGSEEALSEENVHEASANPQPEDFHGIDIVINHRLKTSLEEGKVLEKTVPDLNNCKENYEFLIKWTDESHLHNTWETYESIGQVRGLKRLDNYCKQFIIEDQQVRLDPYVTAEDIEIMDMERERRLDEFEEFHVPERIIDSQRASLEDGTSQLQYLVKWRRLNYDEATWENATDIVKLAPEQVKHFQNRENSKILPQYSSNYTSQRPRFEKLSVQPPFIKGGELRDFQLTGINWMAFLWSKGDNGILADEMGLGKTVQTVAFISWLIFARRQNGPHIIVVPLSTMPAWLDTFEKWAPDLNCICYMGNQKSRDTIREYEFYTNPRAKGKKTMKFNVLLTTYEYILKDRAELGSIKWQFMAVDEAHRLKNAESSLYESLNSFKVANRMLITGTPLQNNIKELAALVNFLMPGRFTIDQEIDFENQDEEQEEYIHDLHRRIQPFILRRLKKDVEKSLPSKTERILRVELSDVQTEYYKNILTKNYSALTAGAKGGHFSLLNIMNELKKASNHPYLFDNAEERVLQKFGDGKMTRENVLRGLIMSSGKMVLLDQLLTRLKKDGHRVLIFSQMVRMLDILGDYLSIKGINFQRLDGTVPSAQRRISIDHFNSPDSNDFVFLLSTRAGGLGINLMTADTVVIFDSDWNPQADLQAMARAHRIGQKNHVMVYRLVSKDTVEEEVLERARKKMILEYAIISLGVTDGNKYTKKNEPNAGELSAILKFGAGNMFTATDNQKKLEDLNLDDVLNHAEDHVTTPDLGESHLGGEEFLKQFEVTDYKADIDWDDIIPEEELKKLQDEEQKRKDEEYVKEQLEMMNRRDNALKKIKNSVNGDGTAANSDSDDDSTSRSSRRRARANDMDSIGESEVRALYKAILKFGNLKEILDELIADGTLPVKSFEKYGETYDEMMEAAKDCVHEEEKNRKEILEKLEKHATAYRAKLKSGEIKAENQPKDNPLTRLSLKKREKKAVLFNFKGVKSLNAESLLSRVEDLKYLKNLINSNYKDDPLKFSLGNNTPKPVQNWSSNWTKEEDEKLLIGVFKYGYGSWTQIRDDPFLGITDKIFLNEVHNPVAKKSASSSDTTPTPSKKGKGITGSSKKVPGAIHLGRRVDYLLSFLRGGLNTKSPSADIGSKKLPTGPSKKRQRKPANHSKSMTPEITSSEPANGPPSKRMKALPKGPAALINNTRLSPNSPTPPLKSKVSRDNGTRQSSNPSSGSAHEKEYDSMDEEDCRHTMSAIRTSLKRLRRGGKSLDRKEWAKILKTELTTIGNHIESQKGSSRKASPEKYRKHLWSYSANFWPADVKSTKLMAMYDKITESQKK

Protein translocase subunit SecA (Escherichia coli (strain K12)), sequence (P10408 whole entry): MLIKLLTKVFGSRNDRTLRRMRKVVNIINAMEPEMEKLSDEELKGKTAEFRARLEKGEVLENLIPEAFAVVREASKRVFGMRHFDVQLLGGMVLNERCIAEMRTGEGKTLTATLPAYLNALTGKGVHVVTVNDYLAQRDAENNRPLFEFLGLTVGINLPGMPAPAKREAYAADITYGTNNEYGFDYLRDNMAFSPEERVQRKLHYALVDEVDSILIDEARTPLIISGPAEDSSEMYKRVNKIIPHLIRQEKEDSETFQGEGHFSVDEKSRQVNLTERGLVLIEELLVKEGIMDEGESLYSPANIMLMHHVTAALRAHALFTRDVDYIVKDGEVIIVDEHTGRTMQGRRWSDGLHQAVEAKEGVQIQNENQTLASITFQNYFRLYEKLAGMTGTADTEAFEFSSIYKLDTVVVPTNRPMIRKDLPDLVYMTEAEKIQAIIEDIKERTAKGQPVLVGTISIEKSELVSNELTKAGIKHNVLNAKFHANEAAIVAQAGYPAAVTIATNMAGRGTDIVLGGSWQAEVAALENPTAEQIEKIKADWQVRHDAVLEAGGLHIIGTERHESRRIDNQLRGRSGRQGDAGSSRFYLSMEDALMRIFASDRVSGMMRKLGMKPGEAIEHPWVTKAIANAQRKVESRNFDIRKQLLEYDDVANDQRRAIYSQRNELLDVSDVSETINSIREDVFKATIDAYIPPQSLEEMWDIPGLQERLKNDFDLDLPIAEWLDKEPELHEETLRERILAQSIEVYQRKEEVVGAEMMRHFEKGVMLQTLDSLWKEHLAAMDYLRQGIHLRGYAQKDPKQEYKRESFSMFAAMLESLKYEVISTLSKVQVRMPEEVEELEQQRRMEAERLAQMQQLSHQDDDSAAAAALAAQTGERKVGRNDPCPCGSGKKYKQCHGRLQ

SMILES | Percent Effect [1] [%] | Percent Effect [2] [%] | Percent Effect [3] [%] | Percent Effect [4] [%] | Percent Effect [5] [%] | Percent Effect [6] [%] | Percent Effect [7] [%] | Percent Effect [8] [%] | Percent Effect [9] [%] | Percent Effect [10] [%] | Percent Effect [11] [%]
CCOCC1CN(C(=O)C2=CCCC2)Cc2cnn(CC)c21 (stereo unspecified) | -2.5 | 16.2 | -0.303 | 0.664 | 3.62 | 3.5 | 19.9 | 9.89 | 3.24 | 12.8 | -2.18
COc1ccc(F)c(CN2CCC(c3cc(O)nc(C)n3)C2)c1 (stereo unspecified) | -8.36 | 23 | -0.897 | -0.78 | 5.93 | -3.94 | 15.3 | 11.7 | 5.38 | 14.3 | -15
CN(C)CC1CSCCCN1C(=O)Nc1ccc(C(C)(C)C)cc1 (stereo unspecified) | -1.39 | 5.2 | 3.67 | 12.9 | -9.96 | -5.81 | 1.57 | 13.1 | 4.23 | 8.97 | -4.09
COc1cccc(OCCNCc2c(C)nn(C)c2N(C)C)c1 | -5.35 | 5.26 | -9.94 | 10.1 | 1.5 | 1.92 | 7.69 | -12 | 4.41 | 19.5 | -8.18
O=C(C1SCCc2sccc21)N1CCN(CCO)CC1 (stereo unspecified) | -6.92 | 16.2 | -1.14 | 33.4 | 2.34 | 22.5 | 17.7 | 11.7 | -3.96 | 15.8 | -3.8
CN(C)CC1CN(c2ncnc3[nH]ccc23)CCO1 (stereo unspecified) | -5.15 | 16.5 | 22 | 2.27 | 0.103 | -1.94 | 13.9 | 28.5 | 7.29 | 15.2 | -33
O=S1(=O)COCCN1Cc1ccc(Cl)c(F)c1 | 0.108 | 16.2 | -3.31 | 17.6 | 3.28 | 2.38 | 14.7 | 0.549 | 5.82 | 14.6 | -5.23
COc1c(CNCc2ccc(N(C)C)nc2)c(C(C)C)nn1C | -3.16 | 13.2 | -3.28 | 6.83 | 6.39 | 4.6 | 6.01 | 13.5 | 5.39 | 17.1 | -12.6
Cc1noc2ncc(C(=O)NCC3CCOC3)cc12 (stereo unspecified) | -4.3 | 0 | -6.17 | -5.94 | -6.96 | 1.53 | 6.35 | 26.5 | 2.45 | 0 | -12.5
O=C(c1ccnnc1)N1C[C@H]2CCC[C@@]2(COCC2CCOCC2)C1 | -1.23 | -16.2 | 2.91 | 1.16 | 7.72 | -2.87 | 9.04 | -6.27 | -1.08 | 5.13 | 0.739
O=C(CCc1ccc(Cl)s1)N1CCCC(n2cncn2)C1 (stereo unspecified) | -2.21 | -2.53 | 3.52 | 6.43 | -0.0944 | 5.32 | -3.36 | -2.4 | 0.493 | -1.27 | 0.688
CN1CCCC1CNC(=O)c1nnn(-c2ccc(F)cc2)c1C1CC1 (stereo unspecified) | -5.49 | 0 | 1.3 | 3.88 | -5.86 | 0 | 8.2 | 10.9 | 4.95 | 3.66 | -4.68
Cc1nc(C(C)(C)NC(=O)Nc2ccccc2)no1 | -11.3 | -2.74 | 2.23 | -0.244 | -3.53 | 3.18 | 6.92 | 17.2 | -2.15 | 0 | -0.168
Cc1nc(C)n(CC2CN(CC(=O)Nc3nccs3)CCO2)n1 (stereo unspecified) | -0.715 | 1.39 | -0.871 | 15.8 | 3.98 | 10.6 | 7.19 | 20.3 | 5.26 | 10.3 | -1.52
O=C(Cn1ccc2sccc2c1=O)NCc1ccc2c(c1)OCO2 | -3.35 | 5.2 | 2.53 | 0.145 | -5.62 | 4.52 | 4.53 | 1.29 | 5.29 | 11.5 | -2.27
CCn1ncc2c1C(COCC1CC1)CN(C(=O)c1cccs1)C2 (stereo unspecified) | 1.75 | 24.7 | -1.43 | 2.69 | -0.794 | -6.39 | 13.6 | 21.1 | 7.29 | 13.6 | -3.6

— ChEMBL document CHEMBL3988442, “University of Dundee, Small-Polar-MMV Screening Library” (2021)
